Experimental data as given in PubChem BioAssay AID493248 (Broad Institute, 2011).
The whole screen tested about 2,300 compounds, of which about 1,400 (61%) were called active. About 7% were inconclusive and are not listed. How the calls were made is not given here. The set was probably picked from earlier hits. Only a sample is shown. Potency and affinity values are given separately.

target: FAD-linked sulfhydryl oxidase ALR (Homo sapiens) (UniProt P55789); test: inhibitors of human ALR sulfhydryl oxidase, dose response, biochemical, H2O2 detection, luminescence, cherry-pick (AID 493248); conditions: purified ALR, DTT oxidation, H2O2 HRP-luminol luminescence; at 10 µM (top of the series)
Sequence (P55789 whole entry, looked up): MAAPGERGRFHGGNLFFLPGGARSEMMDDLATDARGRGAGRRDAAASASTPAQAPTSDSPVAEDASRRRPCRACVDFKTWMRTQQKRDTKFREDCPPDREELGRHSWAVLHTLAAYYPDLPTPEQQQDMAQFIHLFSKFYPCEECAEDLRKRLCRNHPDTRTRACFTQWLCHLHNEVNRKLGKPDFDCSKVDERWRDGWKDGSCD

SMILES	activity change, negative = inhibition
Cn1nnnc1SCc1ccc(C(=O)Nc2nccs2)cc1	-48.1%
O=C1NCCCc2c1oc1ccc(O)cc21	36.1%
Nc1nn2cc(-c3ccccc3)nc2c2ccccc12	-12.4%
COC(=O)CNS(=O)(=O)c1ccc(Cc2ccc(S(=O)(=O)NCC(=O)OC)cc2)cc1	3.52%
CCCc1cc(=O)[nH]c(Nc2ccc(O)cc2)n1	-100%
Cn1cccc1C(=O)OCc1csc(-c2ccccc2)n1	0.233%
O=C(c1ccc(Cl)s1)N1CCN(c2ccccc2)CC1	-20%
O=C(c1cc(C2CC2)on1)N1CCN(c2ccccc2)CC1	-8.71%
Cc1cc(C(=O)CC#N)c(C)n1CC(F)(F)F	-17.1%
CCN1CCSc2ccc(C(=O)NCc3cccc(F)c3)cc21	16%
COc1cccc(/C=N/NC(=O)CNC(=O)c2cccnc2)c1O	-19%
CCCC(C(=O)O)n1c(O)c(C=C2N=c3ccccc3=N2)sc1=S (centres undefined)	-50.1%
O=C(c1ccco1)n1nc(-c2ccccc2)nc1NCc1ccco1	-41.9%
O=[N+]([O-])c1cc2c(cc1/C=N/n1c(-c3ccccc3)n[nH]c1=S)OCO2	-34.5%
CC(C)c1cc(C(=O)N/N=C/c2ccco2)n[nH]1	21.6%
CC(=C\c1ccccc1)/C=C1/SC(=O)N(CCCC(=O)Nc2ccc(C(=O)O)cc2)C1=O	1.78%
S=c1[nH]nc(Cc2ccccc2)n1-c1ccccc1	-7.81%
CC(=O)Oc1ccc(Nc2ccccc2)cc1	-1.83%
COc1ccc2oc3cc(C)[n+]([O-])c(-c4ccc(C)cc4)c3c2c1	-57.4%
O=C(O)CC/C(=C\c1ccccc1[N+](=O)[O-])c1nc2ccccc2s1	-55.4%
COc1ccc(-c2noc(CN3CCN(c4ccccc4F)CC3)n2)cc1OC	-0.443%
C(=N\Nc1ncnc2ccccc12)/c1ccccc1	-47.4%
COc1cc(/C=C2\SC(=S)N(NC(=O)c3ccc(O)cc3)C2=O)ccc1O	-100%
O=C(O)CCCN1C(=O)/C(=C\c2ccc(-c3nc4ccccc4s3)o2)SC1=S	-22.6%
COc1cc(NC(=O)NCCN2CCN(c3ccccc3)CC2)cc(OC)c1OC	-25.8%

SMILES	activity change, negative = inhibition
COc1ccc(OC)c(NC(=O)CN(c2ccc(C(C)C)cc2)S(=O)(=O)c2c(C)noc2C)c1	28.2%
COc1ccc(C(=O)N/N=C(/C)c2ccc(N3CCCCC3)cc2)cc1	-0.469%
COc1ccc(NC(=O)c2cccnc2N2CCCC2)cc1	19.3%
COc1c(C)cccc1C(=O)Nc1ccc(CN2CCCCC2)cc1	7.1%
CCCN1C(=O)c2ccc(C(=O)Nc3ccccc3C(=O)O)cc2C1=O	-23.6%
O=C(Nc1cc([N+](=O)[O-])ccc1O)c1ccc2c(c1)C(=O)N(Cc1ccco1)C2=O	-17.4%
COc1ccc(C)cc1NCc1ccc(OC)c(C)c1OC	-55.4%
Cc1ccc(N2CC(=O)N(NC(=O)CN3CCN(c4ccccc4)CC3)CC2=O)cc1	-47.4%
COc1ccc(C(=O)N/N=C/C2CC=CCC2)cc1OC (centres undefined)	-39.6%
Fc1ccc(-n2c(-c3ccc4c(c3)OCO4)n[nH]c2=S)cc1Cl	-56.2%
CN1C(=O)C2C(c3ccc(N(C)C)cc3)=NN(Cc3ccccc3)C2C1=O (centres undefined)	-0.925%
Cc1nc2cc(N)ccc2n1-c1ccccc1	367%
CC1=Nc2ccccc2N=C(N)C1c1ccccc1 (centres undefined)	-61.3%
Cc1cc(C(=O)NNc2ccc(F)cc2F)no1	5.89%
COc1cc(C(=S)N(C)C)ccc1O	-5.3%
Oc1ccc(/C=N/N=C/c2ccc(O)cc2)cc1	256%
O=Cc1ccc(O)c(O)c1	-17.2%
Oc1ccc(N=Cc2ccc(O)c(O)c2)cc1	102%
CC(C)CNC(=O)C(=O)N/N=C/c1cccs1	-15.3%
CCn1c(O)c(/C=N/n2cnnc2)sc1=S	-33%
Cc1cccc(NCCNc2cccc(C)c2)c1	-44.1%
Cc1cccc(N/N=C/c2ccncc2)c1	-105%
C/C(=N\NC(=O)CCCNc1ccc(C)cc1)c1ccccn1	419%
CC(C)C(=O)c1ccc(O)c(O)c1	-24.1%
Cc1cccc(Nc2nc(N)nc(CCl)n2)c1C	-38.4%

SMILES	activity change, negative = inhibition
CN(C)CCC(=O)N1c2ccccc2Sc2ccc(C(F)(F)F)cc21	-13.8%
CCNc1nc(OC)nc(N(OC)S(=O)(=O)c2ccc(C)cc2)n1	-55.8%
O=S(=O)(Cc1ccccc1)N(O)c1ccccc1	-38.7%
CCCN1C(=O)c2cc(C(=O)NC3CCCCCC3)ccc2C1O (centres undefined)	-16.6%
CC(C)(O)C#Cc1ccc(C(=O)NC2CCCCC2)s1	-45.6%
Cc1ccc(NC(=O)CCC(=O)N/N=C/c2ccc(O)cc2)cc1	-2.67%
O=C(CCn1cnc2ccccc21)N/N=C/c1ccc(O)cc1	-88.9%
Nc1c(Cl)ncnc1N/N=C/c1cccc(O)c1	-7.72%
O/N=C/c1cccn1-c1ccc(O)cc1	-99.2%
O=C(C[n+]1ccccc1)N/N=C/c1ccc(O)cc1	-108%
O=c1oc2ccccc2n1CSC1=NCCS1	-21.8%
O=[n+]1cc(-c2cc3ccccc3o2)n([O-])c2c1CCCC2	-33.9%
Cc1cc(Nc2ccccc2)n(CCC#N)n1	-16.4%
CC(C)NC(=O)c1ccccc1S(=O)c1ccccc1C#N (centres undefined)	-2.78%
CN(C)c1ccc(/C(=N\O)C(F)(F)F)cc1	-20%
Cc1ccc(Nc2c(F)c(F)c(F)c(F)c2C(=O)O)c(C)c1	-51.9%
O=C(O)c1ccccc1Nc1ccccc1	-21%
Cc1ccc(O)c(-c2cc(C(F)(F)C(F)F)[nH]n2)c1	3.95%
COc1ccc([N+](=O)[O-])cc1NC1CCCCC1	-14.6%
COc1ccc(CCC(=O)N2CCCC(Nc3ccc(OC)cc3)C2)cc1 (centres undefined)	9.94%
Cc1ccc2[nH]cc(CCNC(=O)c3cccnc3)c2c1	-59.6%
Cn1c(=O)c2c(-c3ccccc3)n(-n3cnnc3)cc2n(C)c1=O	-14.5%
C=CCN1CCc2cc(O)c(O)cc2C(c2ccccc2)C1 (centres undefined)	-91.4%
Cc1cccc(C2CN(C)CCc3c2cc(O)c(O)c3Cl)c1 (centres undefined)	-100%
Cn1c(=O)[nH]c(=O)c2c1[nH]c(=S)n2Cc1ccc(Cl)cc1	-38.6%

SMILES	activity change, negative = inhibition
CCCCCn1c(Br)nc2c1c(=O)n(CC(N)=O)c(=O)n2C	-20.4%
CCN1CCN(Cc2nc3c(c(=O)n(C)c(=O)n3C)n2CC(=O)c2ccccc2)CC1	13.8%
N#C/C(N=Nc1ccccc1O)=N\Nc1ccccc1O	22.3%
CC(C)(C)Nc1c(-c2cccs2)nc2ccccn12	-39.4%
Nc1ccc2sc(N)nc2c1	299%
Cc1cc(NC(=O)c2sc(Nc3ccc(F)cc3)nc2N)no1	-41.5%
O=C(c1ccccn1)N1CCCC(N2CCN(c3ccc(F)cc3)CC2)C1 (centres undefined)	-82.4%
CC(C)N(c1nnc(N)s1)C(C)C	-37.4%
COc1ccc(C(N)CCc2ccco2)cc1 (centres undefined)	0.936%
O=C(Nc1cccs1)Nc1c(F)cc(F)cc1Br	-42.8%
CC(C)NC(=O)Nc1cccs1	-47.1%
Cc1ccc(NC(=O)Nc2cccs2)nc1	-2.58%
Oc1ccc(NCc2cccs2)cc1	41.7%
Cc1ccc(N2CCN(CCCN3C(=O)C4CCCN4C3=O)CC2)cc1 (centres undefined)	-22.5%
O=C(C1CCCC1)N1CCCC(Nc2ccc(F)cc2)C1 (centres undefined)	-72.7%
COc1ccc(NC2CCCN(C(=O)c3oc(C)cc3C)C2)cc1OC (centres undefined)	75.6%
CCCCNC(=O)c1onc(CCl)c1C(=O)OC	-46.6%
C=CCNC(=O)c1onc(CSc2ccc(C)c(C)c2)c1C(=O)O	10.6%
Cc1cc2c(N3CCCCC3C)ncnc2s1 (centres undefined)	-5.25%
Cc1ccc(NC(=O)C2CCN(S(=O)(=O)c3cccc4cccnc34)CC2)nc1	-47.3%
CC(c1ccc(F)cc1)n1c(-c2cccs2)n[nH]c1=S (centres undefined)	-12.6%
Cc1cccc(-n2c(C)n[nH]c2=S)c1C	-35.3%
Cc1n[nH]c(=S)n1-c1ccc(Cl)cc1	-91.4%
CCn1c(-c2cc(Cl)ccc2OC)n[nH]c1=S	-40.3%
CC(NS(=O)(=O)c1ccccc1)c1n[nH]c(=S)n1-c1ccccc1 (centres undefined)	-28.7%

SMILES	activity change, negative = inhibition
Oc1c(Br)cc(Br)c(/C=N/n2c(-c3ccccc3)n[nH]c2=S)c1Br	-75.2%
CCn1c(N)[n+](CC(=O)Nc2ccc(SC(F)F)cc2)c2ccccc21	17.1%
Cc1cc(NCc2ccccn2)nc2ccccc12	16.8%
Cc1nn(CC2CCCCC2)c(N)c1-c1ccccc1	-21.2%
CN(CC(=O)NCc1ccco1)S(=O)(=O)c1ccc2c(c1)n(C)c(=O)c(=O)n2C	-5.75%
Cc1ccc(S(=O)(=O)NNC(=O)c2ccc(O)cc2)cc1	-54.2%
Cc1cc(C)nc(Sc2c(C)nn(-c3ccccc3)c2C)n1	-4.01%
Cc1ccc([N+](=O)[O-])cc1S(=O)(=O)Nc1ccc(O)c(Sc2ncn[nH]2)c1	-101%
Cc1cccc(NC(=O)C2CCN(S(=O)(=O)c3cccc4cccnc34)CC2)c1	-19.2%
COc1ccc(N=C(N(C)C)P(=O)(N(C)C)N(C)C)cc1	-0.552%
CN(C)/N=C/c1ccc(OC(=O)c2cccc([N+](=O)[O-])c2)cc1	-3.63%
Nc1ccc2c(c1)-c1ccccc1S(=O)(=O)N2	-105%
Cn1nc(-c2ccc(Cl)cc2)c2cc(C(=O)NC3CC3)sc21	-2.11%
CCN1CCN(C(=O)c2cc3c(-c4ccc(Cl)cc4)nn(C)c3s2)CC1	-4.97%
COc1cccc(-c2nc(CCl)cs2)c1	22.5%
Fc1ccc2c(c1)/C(=N/Nc1ccccn1)CCS2	-12.8%
COc1ccc(-c2cc(-c3n[nH]c(=S)n3-c3cc(OC)ccc3OC)[nH]n2)cc1	46.9%
O=C(CN1C(=O)S/C(=C\C=C\c2ccccc2)C1=O)Nc1ccc(C(=O)O)cc1	-22.9%
O=c1c2c(nc3n1CCCCC3)sc1c(O)cccc12	-92.9%
COc1cc(/C=N/Nc2cc(C)nc(N)n2)ccc1O	-108%
COc1ccc2c(/C=N/NS(=O)(=O)c3ccc(C)cc3)c[nH]c2c1	-4.96%
COc1ccc(/C=N/Nc2ccc([N+](=O)[O-])cc2)cc1O	-70%
Oc1ccc(/C=N/NC2=NCCCCC2)cc1	-110%
COc1ccccc1NS(=O)(=O)c1cc([N+](=O)[O-])ccc1N/N=C/c1c[nH]c2ccccc12	0.734%
